HCMV inh: blocks human cytomegalovirus replication; activity change, negative = inhibition, % at 57.5 µM; HFF cells, HCMV-luciferase reporter, 72 h; hits give low values; actives 4.5% (n = 410,000); in the data active means activity change below about -60%; inconclusive means no clear call, values can overlap the other calls; inactive means above about -39%
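Screen run at 2 compound doses on HFFs infected with reporter HCMV, MOI 1 PFU/cell. Luciferase activity from cell lysates at 72 h post infection gave inhibition relative to buffer-only and Salinomycin wells.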
HCV inhibitor: HCV inhibition; Potency, µM (highest dose often 41.8 µM), hits mostly inhibitors; actives 3.4% (n = 340,000); Huh7.5.1 HCVcc-Cre infection, luciferase reporter, 44 h
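Compounds are dispensed onto cells plated 4 h earlier at 1,000 per well, with HCVcc-Cre virus (about 0.5 moi) added next. Following 44 h of culture, luminescent signal is measured for 15 sec after 15 min with substrate at room temperature.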
Pf growth 48h: P. falciparum growth inhibition at 48 hours (one generation); P. falciparum luciferase growth in erythrocytes, 48 h; AID 504832; actives 5.9% (n = 310,000); Potency, µM (highest dose often 28.7 µM), hits mostly inhibitors
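Cell-based growth assay: transgenic P. falciparum expressing firefly luciferase, cultured in red cells within RPMI 1640 containing 0.5% w/v Albumax, 24 mM bicarbonate and gentamycin. A drop in luciferase activity indicates inhibition.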
Pf growth 96h: P. falciparum growth inhibition at 96 hours; Potency, µM (top dose mostly 28.7 µM), usual class: inhibitors; P. falciparum luciferase reporter growth, 96 h; actives 6.9% (n = 320,000)
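Two-generation exposure (96 h) targets delayed-death phenotype. Reporter parasites carrying integrated firefly luciferase, in red cells at 2% hematocrit and 0.05% parasitemia final, kept at 37 C, 5% CO2; luminescence loss indicates inhibition.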
Lassa entry inh: inhibitors of Lassa virus binding or cell entry; Lassa virus pseudotype entry inhibition, cell reporter; Potency, µM (top dose mostly 37.9 µM), actives largely listed as inhibitors; actives 1.2% (n = 300,000); calls by dose curve; tested in HEK293 cells; further: nearly all actives have a fitted effect of over 50% in size
MARV entry inh: Marburg virus entry inhibition | Potency, µM (doses to about 37.8 µM), hits mostly inhibitors | AID 540276 | Marburg virus pseudotyped entry inhibition, cell reporter | actives 1.8% (n = 300,000); calls by dose curve; tested in HEK293 cells
A number is an active result; - = inactive; ? = inconclusive; . = not tested or not shown; [ ] = another dose, or the depositor's remark. An excerpt weighted towards active compounds, which were near 14% of everything screened. Unless noted, the call rests on the fitted dose curve; in most records, active means well fitted inhibition curve with a large enough effect; inconclusive means small, poorly fitted or top-dose-only effect, or another doubt; inactive means no such curve, though single readings can be large or run the other way.

SMILES	HCMV inh	HCV inhibitor	Pf growth 48h	Pf growth 96h	Lassa entry inh	MARV entry inh
Clc1ccccc1/C=N/Nc1cc(N2CCOCC2)ncn1	-	-	-	8.28µM	?	?
C/C=C(\C)C(=O)NCCN1C2=NC[C@H](C(C)C)N2C[C@H]1Cc1ccc(O)cc1	-	-	-	3.3µM	.	.
CCC(=O)c1ccc(OCC(=O)OCC(=O)c2cc(C)n(C)c2C)cc1	?	.	?	13µM	-	-
COc1ccc(C(=O)Cn2nc(CNc3ccc(Br)cc3)[n+]3c2CCCCC3)cc1	-60	-	1µM	1.9µM	-	?
O=C(CCl)Nc1cccc(S(=O)(=O)N2CCCCCC2)c1	-97	?	6.6µM	5.2µM	7.9µM	?
COc1cccc(NC(=O)Cn2cc(S(=O)(=O)Cc3ccccc3F)c3ccccc32)c1	-	.	.	.	-	.
COc1ccc2nc(Cl)c(C#N)cc2c1	-	-	-	-	-	-
COc1ccc(NC(=O)CSc2nc(-c3ccco3)cc(C(F)(F)F)n2)c(OC)c1	-	.	.	.	-	-
C#Cc1cccc(Nc2nc(NC(C)C)nc3ccsc23)c1	-	.	.	.	.	.
O=C(COc1ccc(F)cc1Cl)Nc1cccc(S(=O)(=O)N2CCCC2)c1	-	10µM	?	?	.	.
Cc1cccnc1C(c1ccc(F)cc1)N(C)C(=O)C1CCN(CCOc2ccc(Cl)cc2Cl)CC1 (stereo unspecified)	-	.	.	.	.	.
Cc1cc(C(=O)Cn2nc(C(=O)O)c3ccccc3c2=O)c(C)n1CC(F)(F)F	-	-	-	-	-	?
COc1ccc2c(c1)C(=O)/C(=C/C=C/c1ccccc1)CC2	-	-	?	2.3µM	-	-
O=C(Nc1cccc2ncccc12)c1ccc(Cl)cc1	-	-	?	6.6µM	-	-
Cc1cc(C(=O)Cn2nc(C(=O)O)c3ccccc3c2=O)c(C)n1-c1ccc(OC(F)F)cc1	-66	?	?	?	.	.
O=C(c1ccc(Cl)cc1)c1oc2ccccc2c1CS(=O)(=O)c1ccccc1	-	.	-	10µM	-	-
Cc1ccc(Cl)cc1N(C)C(=O)Cn1ncc2c([nH]c3ccccc32)c1=O	-69.2	-	?	?	.	.
CC(=O)N=c1c(C#N)cc2c(=O)n3ccccc3nc2n1CCCOC(C)C	-	-	-	-	.	-
COc1ccc(Nc2nc(Nc3ccc(OC)cc3OC)nc(N3CCOCC3)n2)c(OC)c1	-	.	.	.	-	1µM
CC(=O)N1c2ccc(S(=O)(=O)N3CCC(C(=O)Nc4cc(C)cc(C)c4)CC3)cc2CC1C (stereo unspecified)	-61	-	?	?	.	.
Cc1cccc(NC(=O)Cn2nnc(C(=O)NCc3cccs3)c2N)c1	-	.	.	.	-	-
COc1ccc(NC2CCCN(C(=O)c3c(C)noc3C)C2)cc1 (stereo unspecified)	-	-	?	1.9µM	.	.
CCCN1CCC(NC(=O)Nc2cc(Cl)ccc2OC)CC1	-	-	-	-	.	.
O=C(Nc1ccc2oc(-c3ccccc3)nc2c1)c1ccncc1	-	10µM	-	?	-	?
CN(C)S(=O)(=O)c1cccc(NC(=O)CCSc2ccc(Cl)cc2)c1	?	10µM	-	-	10µM	?
O=C(Cc1ccc(F)cc1)NCCc1csc(-c2ccc(C(F)(F)F)cc2)n1	-	.	.	.	-	.
CCN(CC)S(=O)(=O)c1ccc(N2CCN(c3cccc(OC)c3)CC2)c([N+](=O)[O-])c1	?	?	?	9.3µM	-	?
Cc1ccc(F)cc1NC(=O)N1CCN(c2ccnc3cc(Cl)ccc23)CC1	-69	3.5µM	?	6.6µM	.	.
COc1ccc(CCN2C(=O)c3[nH]nc(-c4ccccc4O)c3C2c2ccccc2)cc1 (stereo unspecified)	-	.	.	.	?	-
COc1ccccc1CNC(=O)Nc1nc(C(N)Cc2ccc(Cl)cc2)cs1 (stereo unspecified)	-	.	.	.	.	.
